Shown are actives, neighbours in structure and some others; about 6.9% of the full set was active somewhere.
KB-V1 MDR tox: KB-V1 MDR subline cytotoxicity | KB-V1 MDR cells viability, CellTiter-Glo, 72 h | Potency, µM (highest dose often 46.1 µM), most hits filed as cytotoxic | actives 3.4% (n = 400,000); also: nearly all actives have a fitted effect of over 60% in size
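Luminescent ATP read-out (CellTiter-Glo, 10 min) measures survival of drug-selected KB-V1 MDR cells after 72 h, 37 degrees C compound exposure. Medium: phenol-red-free DMEM, 10% FBS. Values from fitted concentration-response curves.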
Giardia killer: Giardia lamblia killing; activity change, % at 7.66 µM, hits read low; actives 0.15% (n = 340,000); Giardia lamblia trophozoite viability; in the data active = activity change below about -80%; inconclusive = between about -30% and that limit;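 also: parasites exposed to compound for two days anaerobically before the ATP read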
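Luminescent ATP signal served as the viability read-out, measured 15-30 min after adding ATP detection reagent to trophozoites that had been incubated with compounds for 48 hrs at 37 deg C anaerobically at 100 cells/well.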
S-ASM inh: inhibitors of human secretory acid sphingomyelinase; P17405; placental ASM, HMU-PC fluorogenic substrate, 60 min; Potency, µM (highest dose often 57.5 µM), usual class: inhibitors; actives 0.006% (n = 340,000); AID 504937
Target sequence (P17405 47-631 limits assumed): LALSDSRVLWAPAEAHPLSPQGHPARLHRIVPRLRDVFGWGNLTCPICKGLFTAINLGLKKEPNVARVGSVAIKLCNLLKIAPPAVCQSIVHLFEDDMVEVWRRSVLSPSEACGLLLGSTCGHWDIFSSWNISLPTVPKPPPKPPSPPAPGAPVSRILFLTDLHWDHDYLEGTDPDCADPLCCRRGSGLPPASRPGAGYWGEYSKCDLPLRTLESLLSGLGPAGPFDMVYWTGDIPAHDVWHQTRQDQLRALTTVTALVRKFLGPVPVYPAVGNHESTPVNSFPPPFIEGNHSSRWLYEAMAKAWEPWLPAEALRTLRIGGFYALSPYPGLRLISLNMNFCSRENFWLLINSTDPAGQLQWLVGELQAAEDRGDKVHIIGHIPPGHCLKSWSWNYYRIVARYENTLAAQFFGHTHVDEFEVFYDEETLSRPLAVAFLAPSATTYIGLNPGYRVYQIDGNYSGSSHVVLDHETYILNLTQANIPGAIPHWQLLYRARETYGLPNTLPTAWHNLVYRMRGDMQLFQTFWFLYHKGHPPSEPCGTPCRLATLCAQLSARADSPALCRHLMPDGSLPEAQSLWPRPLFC
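Steps: dispense placental human ASM, pin compound, wait 10 min at room temperature, add HMU-PC0 substrate at 9 uM final, incubate 60 min at 37 °C, add stop solution raising pH to 10, read fluorescence.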
SW480 rerep: induces DNA re-replication in SW480 colon adenocarcinoma cells; SW480 DNA re-replication, Hoechst DNA content imaging, 48 h; Potency, µM (top dose mostly 46.1 µM), most hits filed as activators; actives 1.8% (n = 340,000); AID 624297; also: nearly all actives have a fitted effect of over 55% in size
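Hoechst fluorescence of nuclei (405 nm excitation, 500-530 nm emission) measured by plate-scanning imager after 48 hr compound exposure at 37 C; re-replication scored as increased number of nuclei with elevated intensity.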
KB-3-1 tox: kills parental KB-3-1 adenocarcinoma cells. KB-3-1 viability, CellTiter-Glo ATP luminescence, 72 h. Potency, µM (doses to about 46.1 µM), usual class: cytotoxic. actives 1.4% (n = 400,000); also: nearly all actives have a fitted effect of over 60% in size
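Cytotoxicity in the drug-sensitive parental line KB-3-1 was scored as loss of CellTiter-Glo luminescence following 72 h incubation with compound. Values come from curve fitting of normalized concentration-response data.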
MCF10A rereplic: inducers of DNA re-replication in MCF 10A breast cells; MCF 10A DNA re-replication, Hoechst nuclear intensity, 48 h; Potency, µM (highest dose often 46.1 µM), hits mostly activators; actives 2.9% (n = 350,000); also: nearly all actives have a fitted effect of over 50% in size
Large screens that a line does not name were inactive; ! = a repeat was not active. Unless noted, calls follow the shape of the dose curve; as a rule, active = well fitted curve in the direction sought with a large enough effect; inconclusive = small, poorly fitted or top-dose-only effect, or another doubt; inactive = no such curve, though single readings can be large; an effect the other way counts as inactive or inconclusive.

CN(C)c1ccc(C(C(=O)NC2CCCCC2)N(Cc2ccco2)C(=O)c2snc(C(N)=O)c2N)cc1 (configuration not stated)	KB-V1 MDR tox 21µM, KB-3-1 tox inconclusive
O=C(CCc1nc2ccccc2s1)N1CCN(S(=O)(=O)c2cccs2)CC1	none
O=c1cc(N2CCCCC2)c(-c2ccccc2)nn1Cc1cccc(Cl)c1	S-ASM inh inconclusive, MCF10A rereplic 21µM
CCOc1ccc(NC(=O)[C@@H]2CCCN2C(=O)c2cccs2)cc1S(=O)(=O)N1CCCCC1	KB-V1 MDR tox 9.2µM
COc1ccc(NC(=O)C2Cc3cccc(OC)c3O/C2=N\O)cc1 (configuration not stated)	KB-3-1 tox inconclusive
c1ccc(-c2nnc3sc(CN4CCC5(CC4)OCCO5)cn23)cc1	KB-V1 MDR tox 20.6µM
Cn1nc(C2CC2)cc1NC(=O)C1(C)CCN1C(=O)CC(c1ccccc1)c1ccccc1 (configuration not stated)	none (no result: Giardia killer, S-ASM inh, SW480 rerep, MCF10A rereplic)
COc1cc(NC(=O)c2ccccc2Cl)c2ncccc2c1	KB-V1 MDR tox inconclusive, SW480 rerep inconclusive, KB-3-1 tox inconclusive, MCF10A rereplic 4.6µM
COc1cccc(OCc2nc3ncc(Br)cc3[nH]2)c1	KB-V1 MDR tox 1µM, KB-3-1 tox 5.8µM
CCO/N=C/c1ccc(OC)c(Oc2nc(OC)cc(OC)n2)c1	MCF10A rereplic inconclusive
CCOC(=O)N1CCN(C(=O)C2CCCN(S(=O)(=O)c3ccc(C)cc3)C2)CC1 (configuration not stated)	KB-V1 MDR tox 3.7µM
O=C(N/N=C/c1cccnc1)c1cccc(Cl)c1	KB-V1 MDR tox inconclusive
Cc1ccc(S(=O)(=O)N2CCCN(C)CC2)cc1	MCF10A rereplic inconclusive
Cc1ccccc1N(C(=O)c1snc(C(N)=O)c1N)C(C(=O)NC1CCCCC1)c1ccc(O)cc1 (configuration not stated)	SW480 rerep 16µM, KB-3-1 tox inconclusive, MCF10A rereplic inconclusive
CCCC1CCc2c(sc(N)c2C(N)=O)C1 (configuration not stated)	KB-V1 MDR tox 16.4µM, MCF10A rereplic inconclusive
Cc1ccccc1CCNCc1c(C(=O)O)c(C)n(Cc2c(F)cccc2Cl)c1C	none (no result: Giardia killer, S-ASM inh, SW480 rerep, MCF10A rereplic)
C=CCn1c(SCc2nc3ccccc3c(=O)[nH]2)nc2sc3c(c2c1=O)CCCC3	none
CSc1ccc(CN(C)CC(=O)NC(=O)NC(C)(C)C)cc1	none
NCCOc1ccc(C23CC4CC(CC(C4)C2)C3)cc1	KB-V1 MDR tox inconclusive, KB-3-1 tox inconclusive, MCF10A rereplic 4.11µM
CCCOC(=O)c1c(NC(=O)c2nc3ncccn3n2)sc(C(=O)OCC)c1C	KB-3-1 tox inconclusive (no result: Giardia killer, S-ASM inh, SW480 rerep, MCF10A rereplic)
Cc1ccc(-c2nnn3c2nc(NC(C)C)c2ccccc23)cc1	SW480 rerep inconclusive, MCF10A rereplic 16µM
Brc1ccc(-c2nnc3sc(CN4CCCCC4)cn23)cc1	none (no result: Giardia killer, S-ASM inh, SW480 rerep, MCF10A rereplic)
COc1cc(/C=c2\[nH]c(=O)/c(=C/c3cc(OC)c(OC)c(OC)c3)[nH]c2=O)cc(OC)c1OC	KB-3-1 tox inconclusive (no result: Giardia killer, S-ASM inh, SW480 rerep, MCF10A rereplic)
COc1cccc(OC)c1OCCCCn1cnc2ccccc2c1=O	KB-V1 MDR tox inconclusive, MCF10A rereplic inconclusive
OCC1OC(n2cnc3c(NCc4ccco4)ncnc32)C(O)C1O (configuration not stated)	KB-V1 MDR tox inconclusive, SW480 rerep 8.2µM, KB-3-1 tox 13µM!, MCF10A rereplic 1.03µM
O=C(CN1CCC(n2nnc3cc(F)ccc32)CC1)NC1CC1	KB-V1 MDR tox inconclusive
O=C(N[C@@H]1C/C=C\C[C@@H](CC(=O)N(CCO)Cc2ccccc2)C(=O)NCCOC1=O)OCC1c2ccccc2-c2ccccc21	none
COc1ccc(OCCSc2nnc(CCNC(=O)c3ccc(OC)cc3)n2C)cc1	KB-V1 MDR tox 18µM
O=C(Nc1ccc(NC(=O)c2cccs2)cc1)c1ccc(Br)cc1	none (no result: Giardia killer, S-ASM inh, SW480 rerep, MCF10A rereplic)
Cn1cc(S(=O)(=O)N2CCCCC2)cc1C(=O)Nc1cccc(C#N)c1	none (no result: Giardia killer, S-ASM inh, SW480 rerep, MCF10A rereplic)
O=C1c2ccc3c4c(ccc(c24)C(=O)N1CCCCO)C(=O)N(CCCCO)C3=O	KB-V1 MDR tox inconclusive, Giardia killer inconclusive, SW480 rerep inconclusive, KB-3-1 tox 3.7µM, MCF10A rereplic inconclusive
CCCc1cc(=O)n2[nH]cc(-c3ccc(Cl)cc3)c2n1	KB-V1 MDR tox 7.31µM, SW480 rerep 18.4µM, KB-3-1 tox 16.4µM, MCF10A rereplic inconclusive
COc1ccccc1NC(=O)CSC1=Nc2ccccc2N=C(c2ccc(F)cc2)C1	KB-V1 MDR tox inconclusive (no result: Giardia killer, S-ASM inh, SW480 rerep, MCF10A rereplic)
CCCn1c(C)cc(C(=O)COc2ccc(C)nc2[N+](=O)[O-])c1C	KB-V1 MDR tox 16µM, Giardia killer inconclusive, SW480 rerep inconclusive, MCF10A rereplic inconclusive
CCCn1nc(NC(=O)C2CCCO2)c2cc3ccc(C)cc3nc21 (configuration not stated)	SW480 rerep inconclusive
CCc1nn(CCCC(=O)NCc2ccc(OC(C)C)cc2)c(=O)c2cc3occc3n12	KB-V1 MDR tox inconclusive, SW480 rerep inconclusive, KB-3-1 tox 7.31µM, MCF10A rereplic inconclusive
CC(C)(C)c1ccc(CN2N=Nc3ccccc3S2(=O)=O)cc1	KB-V1 MDR tox 8.2µM, SW480 rerep inconclusive, KB-3-1 tox 11.6µM, MCF10A rereplic inconclusive
COc1ccc(CN2C(=O)c3ccccc3C(/C=N\OCc3ccc(F)cc3)C2=O)cc1 (configuration not stated)	KB-V1 MDR tox 16µM, KB-3-1 tox inconclusive
COc1ccc(CCn2c(S)nc3ccccc3c2=O)cc1	none
O=c1[nH]ncc(N/N=C/c2ccccc2)c1Cl	KB-V1 MDR tox inconclusive, MCF10A rereplic inconclusive
Cc1ccc(NC(=O)c2ccc(S(=O)(=O)N3CCCC3)cc2)cc1	KB-V1 MDR tox 23µM
CCCCn1c(SCc2ccc(C(=O)OC)o2)nc2cc(S(N)(=O)=O)ccc21	KB-V1 MDR tox inconclusive, KB-3-1 tox 18µM
Cc1cccc(NC(=O)c2ccc([N+](=O)[O-])o2)n1	KB-V1 MDR tox inconclusive, Giardia killer inconclusive, SW480 rerep 3.7µM, MCF10A rereplic inconclusive
OC[C@@H](O)C(O[C@@H]1O[C@@H](CO)[C@H](O)[C@H](O)[C@H]1O)[C@H](O)[C@@H](O)CO (some centres not stated)	none (no result: KB-V1 MDR tox, Giardia killer, S-ASM inh, KB-3-1 tox)
CN(C)S(=O)(=O)c1ccc(C(=O)Nc2nc(-c3cc4ccccc4o3)cs2)cc1	MCF10A rereplic 4.6µM
Cc1ccc(CNC(=O)CN(c2cccc([N+](=O)[O-])c2)S(=O)(=O)c2ccccc2)cc1	none
O=C(NCc1ccc(OC(F)(F)F)cc1)c1cccc2c1C(=O)c1ccc(N3CCCC3)cc1S2(=O)=O	none
COc1ccc(OCCn2c(=N)n(CCO)c3ccccc32)cc1	none
COc1ccc(C(=O)NC(Cc2ccccc2)c2ccc3c(c2)OCCCO3)cc1 (configuration not stated)	none
Cc1ccc2c(CC(=O)Nc3c(C(=O)c4ccc(F)cc4)oc4ccccc34)coc2c1C	none (no result: KB-V1 MDR tox, S-ASM inh, SW480 rerep, KB-3-1 tox, MCF10A rereplic)
CC(=Nc1ccccc1)C1=C(O)C(Cc2cccc(F)c2)NC1=O (configuration not stated)	KB-V1 MDR tox 1.16µM, KB-3-1 tox inconclusive (no result: Giardia killer, S-ASM inh, SW480 rerep, MCF10A rereplic)
